Data on 23 compounds can be found in PubChem BioAssay AID1259415 (National Center for Advancing Translational Sciences (NCATS), 2018).

Among all 410,000 compounds or so, about 18,000 (4.4%) were called active. Not shown: some 7% with an inconclusive outcome. The full list was thinned out, with actives kept by preference. Unmarked numbers belong to inactive results. Cut-off read from the data, not from the text of the source: active = activity change below about -60%; inconclusive = no clear call, values can overlap the other calls; inactive = above about -39%.
% is set by controls: 0 for no effect and ±100 for the full control effect.

This assay is described as follows: qHTS Assay for inhibitors of the human cytomegalovirus (HCMV). The note with it: HFF cells, HCMV-luciferase reporter, 72 h; at 57.5 µM; hits give low values. In a few lines: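 Inhibition of viral replication was scored as loss of reporter luminescence in HFFs infected with HCMV-luciferase (MOI 1 PFU/cell) for 72 h; compounds tested at 2 doses, normalized to buffer and Salinomycin controls.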
`CCCNC(=O)C[C@@H]1CC[C@@H]2[C@H](COC[C@H](O)CN2C(=O)c2cc(Cl)cc(Cl)c2)O1`: the activity change, negative = inhibition was -17.8%. `Cc1ccc2cccc([N+](=O)[O-])c2n1`: the activity change, negative = inhibition is 19.3%. Under `CC(=O)c1cc(C#N)c(N2CC(C)OC(C)C2)nc1C` (stereo not drawn) stands -16.2%. For the compound `O=C(O)c1ccc(CSc2nc3cccnc3n2Cc2cccc(F)c2)cc1`, the activity change, negative = inhibition is 40.5%. Take `C=C(C)CSc1nnc(-c2ccc(C)cc2)n1N`: the activity change, negative = inhibition was -8.53%. Turning to `COc1ccc(C(C)(O)c2nc(-c3cc(F)cc(F)c3)cs2)cc1` (stereo not drawn), the activity change, negative = inhibition is -96% (active). For the compound `COc1ccc(CNC(=O)COc2cccnc2[N+](=O)[O-])cc1`, the activity change, negative = inhibition was 1.06%. The figure for `COC(=O)c1ccc(Cn2c(SCC(=O)N(C)c3ccccc3)nc3ccccc32)cc1` is -6.59%. Turning to `COc1ccc(S(=O)(=O)N[C@H]2CC[C@@]34CCCN3C(=O)CCC[C@H]4[C@H]2Cc2ccccc2)cc1`, the activity change, negative = inhibition was -13.9%.

Take `CCNS(=O)(=O)c1ccc(CCC(=O)N2CCN(c3cc(Cl)ccc3C)CC2)cc1`: the activity change, negative = inhibition is -68.5% (active).

In the case of `CCCC(=O)Nc1ccc2oc(-c3ccc(O)c(Br)c3)nc2c1`, the activity change, negative = inhibition was 94.7%. In the case of `CSCC[C@H](NC(=O)N1CCn2c1nc1ccccc12)C(=O)NC1CCCCC1`, the activity change, negative = inhibition is -35.1%. As for `O=C(Nc1ccc2ccccc2c1)/C(=C/c1cccc(Br)c1)NC(=O)c1ccco1`, the activity change, negative = inhibition was -64.4% (active).

With `COc1ccc(-c2nnc(SCC(=O)Nc3ccc(C(C)C)cc3)nc2-c2ccc(OC)c(OC)c2)cc1OC`, the activity change, negative = inhibition is 2%.

Take `COc1ccccc1Nc1cc(C(=O)NCCCN(C)C2CCCCC2)c2ccccc2n1`: the activity change, negative = inhibition was -98.1% (active). The figure for `O=C1c2cccc3cccc(c23)N1CN1CCN(c2ccccn2)CC1` is 16%.

Regarding `Cc1ccc(Cl)cc1NC(=O)NC1COc2ccccc2C1` (stereo not drawn), the activity change, negative = inhibition is -3.29%. Consider `CCc1cc2c(cc3c(=O)n(CC(=O)N4CCN(c5cc(Cl)ccc5C)CC4)ncn32)s1`, for which the activity change, negative = inhibition is 85.8%. Take `CCOC(=O)c1c(NC(=O)CSc2nnc(CNc3ccc(C)cc3C)o2)sc(C)c1C`: the activity change, negative = inhibition is 3.08%. Turning to `CCc1cc2c(NC3CCCC3)ncnc2s1`, the activity change, negative = inhibition was -76.1% (active).

As for `CC(C)c1ccc(C2CC(=O)N3CN(C4CCCCC4)CSC3=C2C#N)cc1` (stereo not drawn), the activity change, negative = inhibition is -5.74%.

In the case of `Cn1nnnc1SCC(=O)Nc1sccc1C(N)=O`, the activity change, negative = inhibition is 3.24%. Regarding `CC1CCCN(c2nc3c(S(=O)(=O)c4ccc(C(C)C)cc4)nnn3c3ccsc23)C1` (stereo not drawn), the activity change, negative = inhibition is 20%.
